From PubChem BioAssay (NCI)
The panel holds about 79,000 compounds, 15% with a hit somewhere; the sample as a whole holds those more often. Calls of active or inactive are those of the source. No stated cut-off is given here; in the data, active means growth inhibition above about 70%; inactive means the rest.

How the values were obtained:
[1] = NCI Yeast Anticancer Drug Screen. Data for the rad50 strain (AID 155);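 further: 0% = growth of vehicle-only cultures of the same strain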; settings: S. cerevisiae rad50 strain growth inhibition, active compounds read high
Outline: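 DNA repair mutant yeast, compound exposure, growth read-out; inhibition is taken relative to vehicle.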

[2] = NCI Yeast Anticancer Drug Screen. Data for the mec2-1 strain (AID 157); settings: S. cerevisiae mec2-1 strain, active compounds read high
Outline: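 Growth inhibition is read against vehicle-treated controls after compound exposure of the mec2-1 yeast strain, which is defective in DNA damage repair or cell cycle control.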

[3] = NCI Yeast Anticancer Drug Screen. Data for the sgs1 mgt1 strain (AID 161);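 further: 0% = growth of cultures given vehicle only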; settings: S. cerevisiae sgs1 mgt1 strain, active compounds read high
Outline: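 Compounds are added to genetically altered yeast, and growth is compared with cultures given vehicle alone to give percent inhibition.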

[4] = NCI Yeast Anticancer Drug Screen. Data for the cln2 rad14 strain (AID 165);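 further: 0% = growth equal to vehicle treated cultures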; settings: S. cerevisiae cln2 rad14 strain, active compounds read high
Outline: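 Growth inhibition, relative to vehicle-treated controls, is the read-out. The test organism is a yeast strain with defined genetic alterations, cln2 rad14.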

[5] = NCI Yeast Anticancer Drug Screen. Data for the bub3 strain (AID 167); settings: S. cerevisiae bub3 mutant strain, active compounds read high
Outline: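 In this screen, a yeast mutant lacking normal mitotic checkpoint function is challenged with compound. Relative growth versus vehicle gives the inhibition value.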

[6] = NCI Yeast Anticancer Drug Screen. Data for the mlh1 rad18 strain (AID 175); settings: S. cerevisiae mlh1 rad18 strain growth inhibition, active compounds read high
Outline: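 Cells of a genetically altered yeast strain, deficient in DNA damage repair, were treated with compound. Their growth was then compared with that of vehicle-treated cultures to give inhibition.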

[7] = at 5.0 µM (retest, dose inferred, filed as 0.5)
[8] = at 50.0 µM (retest, dose inferred, filed as 5.0)

Measured: growth inhibition

N=C1C=C(N)C(=O)c2ccccc21
inactive: [1]; [7] 29% | [2]; [7] 16% | [2]; [8] 40% | [2]; at 50.0 µM 65.5% | [3]; [7] 25% | [4]; [7] 12% | [4]; [8] 54% | [5]; [7] 31% | [6]; [7] 20%
active: [1]; [8] 87% | [1]; at 50.0 µM 97.5% | [3]; [8] 80% | [3]; at 50.0 µM 93.8% | [4]; at 50.0 µM 75.9% | [5]; [8] 85% | [5]; at 50.0 µM 94.3% | [6]; [8] 83% | [6]; at 50.0 µM 95%

CC1=CC(=O)C=CC1(C)C(Cl)(Cl)Cl (stereo unspecified)
inactive: [1]; [7] -16% | [1]; [8] -24% | [1]; at 50.0 µM -3.05% | [2]; [7] -15% | [2]; [8] -12% | [2]; at 50.0 µM -1.55% | [3]; [7] 0% | [3]; [8] -6% | [3]; at 50.0 µM -11.6% | [4]; [7] -44% | [4]; [8] -10% | [4]; at 50.0 µM 44.3% | [5]; [7] -6% | [5]; [8] 2% | [5]; at 50.0 µM -0.65% | [6]; [7] -10% | [6]; [8] -22% | [6]; at 50.0 µM 1%

CN(C)c1ccc(C(C#N)(c2ccccc2)c2ccc(N(C)C)cc2)cc1
active: [1]; [8] 87% | [2]; [8] 92% | [2]; at 50.0 µM 96.2% | [3]; [8] 93% | [3]; at 50.0 µM 94.2% | [4]; [8] 89% | [5]; [7] 80% | [5]; [8] 91% | [5]; at 50.0 µM 97.5% | [6]; [8] 86%
inactive: [1]; [7] 35% | [1]; at 50.0 µM 39.3% | [2]; [7] 14% | [3]; [7] 48% | [4]; [7] 1% | [4]; at 50.0 µM 59.8% | [6]; [7] 16% | [6]; at 50.0 µM 43.5%

Cc1onc(-c2ccccc2)c1C(=O)N/N=C/c1cc(Cl)cc(Cl)c1O
active: [1]; [7] 92% | [1]; [8] 95% | [1]; at 50.0 µM 80.6% | [2]; [7] 96% | [2]; [8] 96% | [2]; at 50.0 µM 88.5% | [3]; [7] 93% | [3]; [8] 98% | [3]; at 50.0 µM 90.8% | [4]; [7] 87% | [4]; [8] 96% | [4]; at 50.0 µM 84.5% | [5]; [7] 94% | [5]; at 50.0 µM 87.8% | [6]; [7] 96% | [6]; [8] 94% | [6]; at 50.0 µM 85.2%
inactive: [5]; [8] 63%

COc1ccc(C(OCC2OC(n3ccc(NC(=O)c4ccccc4)nc3=O)C(O)C2O)(c2ccccc2)c2ccccc2)cc1 (stereo unspecified)
inactive: [1]; [7] 56% | [1]; at 50.0 µM 68.7% | [2]; [7] 23% | [3]; [7] 36% | [3]; at 50.0 µM 56.4% | [5]; [7] 52% | [6]; [7] 62%
active: [1]; [8] 91% | [2]; [8] 91% | [2]; at 50.0 µM 98.2% | [3]; [8] 83% | [4]; [7] 76% | [4]; [8] 96% | [4]; at 50.0 µM 84.8% | [5]; [8] 90% | [5]; at 50.0 µM 98.5% | [6]; [8] 90% | [6]; at 50.0 µM 84.2%

CCCCCCCCCCCCN1C(C)=CS/C1=C\C=C\c1scc(C)[n+]1CCCCCCCCCCCC
inactive: [1]; [7] 9% | [2]; [7] -4% | [3]; [7] 18% | [4]; [7] 4% | [5]; [7] 23% | [6]; [7] 1%
active: [1]; [8] 94% | [1]; at 50.0 µM 88% | [2]; [8] 97% | [2]; at 50.0 µM 89.2% | [3]; [8] 96% | [3]; at 50.0 µM 84.7% | [4]; [8] 91% | [4]; at 50.0 µM 85% | [5]; [8] 95% | [5]; at 50.0 µM 85% | [6]; [8] 93% | [6]; at 50.0 µM 83%

CCN(CC)CCNC(Cc1ccccc1)c1ccc(OCc2ccccc2)cc1 (stereo unspecified)
inactive: [1]; [7] 39% | [2]; [7] 28% | [2]; at 50.0 µM 42.4% | [3]; [7] 42% | [4]; [7] 35% | [4]; at 50.0 µM 57.2% | [5]; [7] 49% | [6]; [7] 47%
active: [1]; [8] 98% | [1]; at 50.0 µM 86.7% | [2]; [8] 98% | [3]; [8] 99% | [3]; at 50.0 µM 72% | [4]; [8] 94% | [5]; [8] 99% | [5]; at 50.0 µM 87.6% | [6]; [8] 98% | [6]; at 50.0 µM 84.8%

O=[n+]1c2ccccc2n([O-])c2cc(Cl)ccc21
inactive: [4]; [7] 48%
active: [1]; [7] 95% | [1]; [8] 99% | [1]; at 50.0 µM 98.7% | [2]; [7] 86% | [2]; [8] 100% | [2]; at 50.0 µM 99.4% | [3]; [7] 77% | [3]; [8] 99% | [3]; at 50.0 µM 99.1% | [4]; [8] 99% | [4]; at 50.0 µM 96.7% | [5]; [7] 95% | [5]; [8] 100% | [5]; at 50.0 µM 98.5% | [6]; [7] 94% | [6]; [8] 99% | [6]; at 50.0 µM 99.1%

Cc1ccccc1NC(=O)Cc1csc2[n+]1C(=O)/C(=C/c1ccc([N+](=O)[O-])cc1)S2
inactive: [1]; [7] 22% | [1]; [8] 28% | [1]; at 50.0 µM 15.7% | [2]; [7] 29% | [2]; [8] 33% | [2]; at 50.0 µM -6.7% | [3]; [7] -14% | [3]; [8] -4% | [3]; at 50.0 µM 39.6% | [4]; [7] -2% | [4]; [8] 7% | [4]; at 50.0 µM -27.7% | [5]; [7] 8% | [5]; [8] 4% | [5]; at 50.0 µM 8.95% | [6]; [7] 25% | [6]; [8] 37% | [6]; at 50.0 µM 20.5%

COc1cc(/C=C/C(=O)CC(=O)/C=C/c2ccc(O)c(OC)c2)ccc1O
inactive: [1]; [7] 55% | [3]; [7] 20% | [4]; [7] 15% | [5]; [7] 27% | [6]; [7] 55%
active: [1]; [8] 95% | [1]; at 50.0 µM 83.8% | [2]; [7] 74% | [2]; [8] 93% | [2]; at 50.0 µM 87.1% | [3]; [8] 89% | [3]; at 50.0 µM 88% | [4]; [8] 88% | [4]; at 50.0 µM 84.3% | [5]; [8] 80% | [5]; at 50.0 µM 83.7% | [6]; [8] 91% | [6]; at 50.0 µM 85.5%

NC(=S)N/N=C\c1nccc2c(N)cccc12
inactive: [1]; [7] 6% | [1]; at 50.0 µM 61.4% | [2]; [7] 35% | [3]; [7] 9% | [4]; [7] -12% | [4]; at 50.0 µM 36.4% | [5]; [7] 0% | [6]; [7] 10% | [6]; at 50.0 µM 67.5%
active: [1]; [8] 87% | [2]; [8] 89% | [2]; at 50.0 µM 76.7% | [3]; [8] 81% | [3]; at 50.0 µM 74% | [4]; [8] 81% | [5]; [8] 85% | [5]; at 50.0 µM 74.8% | [6]; [8] 85%

O=C(CCl)N(c1ccccc1)c1ccccc1
active: [1]; at 50.0 µM 89.7% | [2]; at 50.0 µM 90.2% | [3]; at 50.0 µM 91.8% | [5]; at 50.0 µM 86.5% | [6]; [8] 73% | [6]; at 50.0 µM 92.8%
inactive: [1]; [7] 5% | [1]; [8] 59% | [2]; [7] 3% | [2]; [8] 59% | [3]; [7] 1% | [3]; [8] 54% | [4]; [7] 1% | [4]; [8] 39% | [4]; at 50.0 µM 68.5% | [5]; [7] 8% | [5]; [8] 63% | [6]; [7] 2%
